# Vaccinia mCherry: qHTS for Stage-Specific Inhibitors of Vaccinia Orthopoxvirus: mCherry Reporter Primary qHTS; Vaccinia virus mCherry reporter infection, fluorescence; Potency, µM (doses to about 36.5 µM), without a hit: top-dose activity change, negative = inhibition, hits mostly inhibitors; 310,000 compounds, 0.63% hits; AID 720579, 2013; calls by dose curve; tested in A549 cells; note: potency is the fitted concentration of half-maximal effect; nearly all actives have a fitted effect of over 35% in size
# VACV Venus inh: qHTS for Stage-Specific Inhibitors of Vaccinia Orthopoxvirus: Venus Reporter Primary qHTS; Vaccinia virus Venus reporter expression, fluorescence; Potency, µM (series often up to 36.5 µM), without a hit: at the highest dose activity change, negative = inhibition, usual class: inhibitors; 330,000 compounds, 0.46% hits; AID 720580, 2013; calls by dose curve; tested in A549 cells; note: potency is the fitted concentration of half-maximal effect; nearly all actives have a fitted effect of over 30% in size
# HCMV inh: qHTS Assay for inhibitors of the human cytomegalovirus (HCMV). HFF cells, HCMV-luciferase reporter, 72 h; active compounds read low. activity change, negative = inhibition, % at 57.5 µM. 410,000 compounds, 4.5% hits; in the data active = activity change below about -60%; inconclusive = no clear call, values can overlap the other calls; inactive = above about -39%
#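 Screen run at 2 compound doses on HFFs infected with reporter HCMV, MOI 1 PFU/cell. Luciferase activity from cell lysates at 72 h post infection gave inhibition relative to buffer-only and Salinomycin wells.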
# HCV inhibitor: qHTS Assay for Inhibitors of Hepatitis C Virus (HCV) | Huh7.5.1 HCVcc-Cre infection, luciferase reporter, 44 h | Potency, µM (top dose mostly 41.8 µM), inactives show at the top dose activity change, negative = inhibition, usual class: inhibitors | 340,000 compounds, 3.4% hits | AID 651820, 2012; active = well fitted inhibition curve with a large enough effect; inconclusive = small, poorly fitted or top-dose-only effect, or another doubt; inactive = no such curve, though single readings can be large or run the other way; note: potency is the fitted concentration of half-maximal effect
#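 After 44 h co-culture of compound, cells and HCVcc-Cre (~0.5 moi), substrate is added for 15 min at room temperature and luciferase measured over 15 sec. Cells were seeded at 1,000/well and pre-cultured 4 h.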
# FMDV antiviral: High Throughput Screening for Foot and Mouth Disease Virus Antivirals; FMDV antiviral cell-based qHTS; Potency, µM (doses to about 57.9 µM), for the others: top-dose activity change, negative = inhibition, hits mostly inhibitors; 410,000 compounds, 1.2% hits; AID 1159524, 2015; calls by dose curve; tested in HEK293T cells; note: read-out not given here; potency is the fitted concentration of half-maximal effect; nearly all actives have a fitted effect of over 45% in size
# Active calls of the source: *; i = inactive; ? = inconclusive; / = not tested or not shown; ! = a repeat was not active; [ ] = remark or other dose. The list is not random: actives were taken first. Their share in the collection is about 7.3%. % is set by controls: 0 for no effect and ±100 for the full control effect.
SMILES,Vaccinia mCherry,VACV Venus inh,HCMV inh,HCV inhibitor,FMDV antiviral
COc1ccc(C(=O)/C=C/C(=O)N(Cc2ccc3c(c2)OCO3)C(C(=O)NC2CCCCC2)c2ccncc2)c(O)c1 (stereo unspecified),?,?,?,?,-10%
CC(C)n1c2ccccc2c2nc3ccccc3nc21,-2%,-11%,-18,13µM*,-28%
CCc1ccc(-n2nc(C)c3c(C(=O)Nc4cc(OC)cc(OC)c4)cc(C)nc32)cc1,-14%,-19%,-10,/,-19%
CC(C)c1ccc(Nc2cc3[nH]c(-c4cccc(F)c4)cc3cn2)cc1,/,/,-5,/,/
COc1ccc(NC(=O)CN2C(=O)CCn3nc(-c4cccn4C)cc32)cc1,-11%,-2%,7,/,5%
CN(C)c1ccc(CNC(=O)c2csc(N3CCN(CCc4ccccc4)C3=O)n2)cc1,/,/,-1,/,/
CCCCN(CC)C(=O)CSc1c2c(nc3ccc(Cl)cc13)CCCC2,-11%,-15%,-38,/,?
COc1ccc(NC(=O)c2cc(-c3cccnc3)nc3c(C)c(C)ccc23)c(OC)c1,/,/,22,13µM*,?
O=C(Nc1nccs1)C1CC(=O)N(CCc2ccc(F)cc2)C1 (stereo unspecified),-12%,-14%,-62*,9%,-14%
COC(=O)c1c(NC(=O)COc2c(C)cccc2C)sc2c1CCCC2,-6%,8%,-2,/,-29%
CCC(C)NC(=O)C1=CC(c2ccc3c(c2)OCO3)=NS(=O)(=O)N1C (stereo unspecified),2%,-2%,4,/,-6%
Oc1ccc(Cl)cc1Nc1nc(NCC2CCCO2)c2ccccc2n1 (stereo unspecified),/,/,-13,/,28µM*
CC(C)Cc1nc2cc(NS(=O)(=O)N(C)C)cc(C(=O)N3CCOCC3)c2n1C,-13%,-5%,/,/,26%
CC(=O)Nc1ccc(-n2c(=O)c3ccccc3c3ccccc3c2=O)cc1,-8%,-15%,95,2%,28µM*
Cc1ccsc1/C=N/NC(=O)C(O)c1ccccc1 (stereo unspecified),/,/,-35,7%,0%
CC(C)(C)OC(=O)NCCCC[C@@H](C(=O)NCCCCCCCCCCC(=O)N1CCN(C(=O)OC(C)(C)C)CC1)n1cc(CCO)nn1,-5%,?,-21,?,14µM*
COc1ccc(NC(=O)Cn2c(=O)nc(-c3ccccc3)c3ccccc32)cc1OC,-2%,-24%,-23,/,7%
CCOC(=O)c1c(NC(=O)COC(=O)c2nc(Cl)ccc2Cl)sc(C(=O)N(C)C)c1C,-13%,-17%,-3,5%,2%
NS(=O)(=O)c1ccc(CCNc2ccn3nc(-c4ccc(OCCN5CCOCC5)cc4)cc3n2)cc1,-13%,-3%,-100*,/,-22%
Cc1c(-c2nsc(NC(=O)c3ccc(Cl)cc3)n2)nnn1-c1ccc(C(C)C)cc1,-18%,-22%,-79*,/,-14%
CCN1C(=O)[C@H]2[C@H]3CN=C(SC)N3[C@@](Cc3ccccc3)(C(=O)OC)[C@H]2C1=O,i,9%,-1,0.56µM*,-7%
COc1ccc2[nH]c3c(c2c1)[C@@H]1CCN2C(=O)CCC[C@H](C3)[C@H]12,-8%,-4%,-61*,2%,1%
CCc1cc(C(=O)N2CCCC(C(=O)c3cccc4ccccc34)C2)n(C)n1 (stereo unspecified),-15%,-23%,-60*,10µM*,?
Cc1nn(-c2ccccc2)c(Cl)c1/C=N/NC(N)=O,-10%,-8%,38,22%,5%
O=C1CSC(c2cn(-c3ccccc3)nc2-c2cc3ccccc3oc2=O)N1Cc1ccccc1 (stereo unspecified),-6%[1.46 µM],?,-25,13µM*,-18%
SMILES,Vaccinia mCherry,VACV Venus inh,HCMV inh,HCV inhibitor,FMDV antiviral
CCN(CC)S(=O)(=O)c1cc(NC(=O)c2cc(-c3ccccn3)nc3ccccc23)ccc1C,/,/,15,14µM*,-29%
CCN(CC)CCN1C(=O)c2cccc3cc(N)cc(c23)C1=O,?,?,-99*,-4%,?
O=C(/C=C/Nc1ccccc1)c1ccccc1,/,-7%,16,4%,-30%
Cc1sc2ccccc2[n+]1CC(=O)c1ccc(F)cc1,i,-15%,/,/,/
COc1ccc(NS(=O)(=O)c2ccc(NC(=O)C3CC3)cc2)cc1,i,-12%,-10,10µM*,-19%
O=C(CSC1=NCCN1)Nc1ccccc1[N+](=O)[O-],?,-5%,2,12%,?
CN(C)CC(=O)N1[C@H](C(=O)Nc2nccs2)[C@@H](CO)[C@@H]2Cn3c(ccc(C4=CCCCC4)c3=O)[C@@H]21,/,/,-6,/,/
Cc1c(C)n(C(=O)CN2CCN(c3ccccn3)CC2)c2ccccc12,/,-17%,34,?,32µM*
O=C(CCCC(=O)N/N=C\c1ccccn1)N/N=C\c1ccccn1,-3%,-7%,-32,7%,-19%
CCOc1cccc(/C=C(/C#N)c2nc3ccccc3[nH]2)c1OCC(=O)O,/,/,-101*,5%,-12%
CC(=O)Nc1ccc(/C(C)=N/Nc2nc(Nc3cccc4ccccc34)nc(N3CCOCC3)n2)cc1,-14%,?,-62*,?,0%
O=S(=O)(c1ccc(NC(=S)NC23CC4CC(CC(C4)C2)C3)cc1)N1CCCCC1,-25%,?,-90*,/,-28%
COc1ccccc1Nc1nn2c(=O)c3ccc(C(=O)NC4CCCCC4)cc3nc2s1,-13%,-17%,0,/,?
O=C(c1ccco1)N1CCN(S(=O)(=O)c2ccc(Oc3ccccc3)cc2)CC1,/,/,?,14µM*,?
Cc1c(CCOC(=O)C23CC4CC(CC(C4)C2)C3)sc[n+]1Cc1ccccc1,-19%,-7%,-12,-5%,-9%
O=C(/C=C/c1cn(-c2ccccc2)nc1-c1cccs1)NCCN1CCOCC1,0%[7.34 µM],-13%[7.34 µM],-7,14µM*,4%
Cc1ccc(-n2nc3c(=O)n(C(C)C(=O)NCc4ccc(OC(C)C)cc4)nc(C)c3c2C)cc1 (stereo unspecified),-16%[7.34 µM],-22%[7.34 µM],-77*,/,0%
CCOc1ccccc1C(=O)N1CCCCC1CCN1CCOCC1 (stereo unspecified),-5%,-8%,-37,/,-2%
COc1cc(C#Cc2c(-c3cncn3C)n(C)c3ccc(-c4ccc(OC)nc4)cc23)cc(OC)c1,?,28µM*,-5,-33%,?
COc1ccc2c(c1)CC(C(=O)N1CCC(C(N)=O)CC1)CO2 (stereo unspecified),-8%,-10%,-4,/,-7%
Cc1ccc2cc(C#N)c(NCCNC(=S)NCCCN(C)C)nc2c1C,?,13µM*,-12,?,-22%
CC(=O)Nc1ccc(NC(=O)CSc2cn(CC(=O)N(C(C)C)C(C)C)c3ccccc23)cc1,-7%,-9%,7,/,-3%
Cc1ccc(Cn2c(=O)n(-c3ccccc3)c(=O)c3ccc(C(=O)NCc4ccco4)cc32)cc1,?,?,-61*,6%[8.37 µM],48%
Cc1noc(C)c1CN1CCN2C(C(=O)Nc3ccccc3)=COC2=NC1=O,/,/,5,/,/

# Screening results (PubChem)
